# Data as given in PubChem BioAssay (Tox21).
# The source made the active and inactive calls. Entries that show only a call come without a potency. Unless noted, calls come from the whole dose curve; as a rule, active = well fitted curve in the direction sought with a large enough effect in the repeat runs; inconclusive = weak or mixed curves; inactive = no such curve, though single readings can be large; an effect the other way counts as inactive or inconclusive.
# Tests used:
# [1] = qHTS assay to identify small molecule antagonists of the thyroid receptor (TR) signaling pathway - cell viability counter screen (AID 743064); note: nearly all actives have a fitted effect of over 50% in size
# Summary of the method: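 In rat pituitary GH3.TRE-Luc reporter cells co-exposed to compound and 1 nM T3 for 23.5 h, cytotoxicity was assessed with CellTiter-Fluor in the same wells, read by fluorescence.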
# [2] = qHTS assay to identify small molecule antagonists of the thyroid receptor (TR) signaling pathway (AID 743065); note: nearly all actives have a fitted effect of over 55% in size; note: potency is the fitted concentration of half-maximal effect
# Summary of the method: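 GH3.TRE-Luc rat pituitary cells (two TREs driving luciferase) were dosed with compound, then stimulated with 1 nM T3 (final) for 23.5 h at 37 C. ONE-Glo luminescence was the read-out, with CellTiter-Fluor fluorescence as the cytotoxicity counter-screen.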
# [3] = test system: thyroid hormone receptor (rat, GH3 cells); assay: qHTS assay to identify small molecule agonists of the thyroid receptor (TR) signaling pathway (AID 743066; calls by dose curve; note: potency is the fitted concentration of half-maximal effect)
# [4] = qHTS assay to identify small molecule antagonists of the estrogen receptor alpha (ER-alpha) signaling pathway - cell viability counter screen (AID 743074; calls by dose curve;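 note: HEK293 cells carrying ER-alpha-UAS-bla reporter stimulated with 17beta-estradiol; nearly all actives have a fitted effect of over 45% in size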)
# [5] = qHTS assay to identify small molecule antagonists of the estrogen receptor alpha (ER-alpha) signaling pathway using the BG1 cell line - cell viability counter screen (AID 743081);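 note: compound given together with 17beta-estradiol as the ER stimulus; series mostly up to about 70 µM; nearly all actives have a fitted effect of over 45% in size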
# [6] = biological target: Aromatase (Homo sapiens) (UniProt P11511); assay: qHTS assay to identify aromatase inhibitors (AID 743083); note: nearly all actives have a fitted effect of over 55% in size; note: potency is the fitted concentration of half-maximal effect
# [7] = qHTS assay to identify aromatase inhibitors - cell viability counter screen (AID 743084);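 note: cells stimulated with testosterone during compound exposure; nearly all actives have a fitted effect of over 55% in size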
# [8] = biological target: Aryl hydrocarbon receptor (Homo sapiens) (UniProt P35869); assay: qHTS assay to identify small molecule that activate the aryl hydrocarbon receptor (AhR) signaling pathway (AID 743085); note: nearly all actives have a fitted effect of over 15% in size; note: potency is the fitted concentration of half-maximal effect;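 for activation: HG2L7.5c1 human HepG2 liver cells with stably integrated DRE-driven firefly reporter; series mostly up to about 70 µM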
# Summary of the method: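 AhR agonist activity is inferred from enhanced light output of a DRE-controlled firefly luciferase reporter in HepG2 cells, measured with ONE-Glo following 24 h treatment at 37C.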
# [9] = qHTS assay to identify small molecule that activate the aryl hydrocarbon receptor (AhR) signaling pathway - cell viability counter screen (AID 743086);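 note: HepG2 liver cells carrying the AhR DRE luciferase reporter; series mostly up to about 70 µM; nearly all actives have a fitted effect of over 45% in size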
# Summary of the method: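 HepG2-AhR-luc (HG2L7.5c1) cells, 4000/well, treated 24 h at 37 C with compound; viability measured as CellTiter-Fluor fluorescence after 30 min in the same wells as the luciferase read.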
# [10] = qHTS assay to identify small molecule antagonists of the peroxisome proliferator-activated receptor gamma (PPARg) signaling pathway - cell viability counter screen (AID 743194); note: nearly all actives have a fitted effect of over 55% in size
# Summary of the method: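 Cytotoxicity counter screen in PPARg-bla HEK293H cells, same wells as reporter assay. Compounds plus 50 nM rosiglitazone (final) for 17 h at 37 C, then viability read by CellTiter-Glo luminescence.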
# [11] = qHTS assay for small molecule agonists of the antioxidant response element (ARE) signaling pathway (AID 743202; active = well fitted activation curve with a large enough effect in the signal ratio in the repeat runs, not every such curve was filed as active; inconclusive = weak or mixed curves, or effect the other way; inactive = no such curve, though single readings can be large or run the other way; the % refers to the signal ratio; note: potency is the fitted concentration of half-maximal effect)
# Summary of the method: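 HepG2 ARE-bla reporter line, 2,000 cells/well; 5 h preincubation 37 C/5% CO2; compound (DMSO) 16 h 37 C; B/G FRET substrate 2 h RT; fluorescence intensity.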
# [12] = qHTS assay for small molecule agonists of the antioxidant response element (ARE) signaling pathway - cell viability counter screen (AID 743203; calls by dose curve; note: nearly all actives have a fitted effect of over 55% in size)
# Summary of the method: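 Parallel cytotoxicity read-out for the ARE-bla screen: HepG2 reporter cells, 16 hrs with compounds, then CellTiter-Glo luminescence.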
# [13] = qHTS assay for small molecule activators of the heat shock response signaling pathway - cell viability counter screen (AID 743209); note: nearly all actives have a fitted effect of over 50% in size
# Summary of the method: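 To flag cytotoxic compounds, HSE-bla HeLa cells plated at 1500 cells/well were dosed for 5 h at 37 C, followed by the reporter FRET read and then CellTiter-Glo, with luminescence recorded 30 min after reagent addition.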
# [14] = qHTS assay for small molecule activators of the heat shock response signaling pathway (AID 743210; active = well fitted activation curve with a large enough effect in the signal ratio in the repeat runs, with a control signal flat, not every such curve was filed as active; inconclusive = weak or mixed curves; the % refers to the signal ratio;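 note: HeLa cells with beta-lactamase reporter driven by heat shock elements; series mostly up to about 63 µM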)
# Summary of the method: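 Beta-lactamase reporter read-out: FRET substrate fluorescence after 2.5 h at RT, following 5 h compound treatment at 37 C of HeLa cells carrying HSE-driven bla reporter; quantitative HTS format.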
# [15] = biological target: Estrogen receptor (Homo sapiens) (UniProt P03372); assay: qHTS assay to identify small molecule antagonists of the estrogen receptor alpha (ER-alpha) signaling pathway (AID 743069; active = well fitted curve in the direction sought with a large enough effect in the signal ratio in the repeat runs, not every such curve was filed as active; inconclusive = weak or mixed curves, or effect the other way; inactive = no such curve, though single readings can be large or run the other way; the % refers to the signal ratio)
# Summary of the method: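 Beta-lactamase FRET fluorescence is read after 2 hr at room temperature with LiveBLAzer B/G substrate. Before that, ER-alpha-bla HEK293 cells sit 4 hr after plating, then receive compound plus 17beta-estradiol and incubate 18 hr at 37C.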
# [16] = biological target: Estrogen receptor (Homo sapiens) (UniProt P03372); assay: qHTS assay to identify small molecule agonists of the estrogen receptor alpha (ER-alpha) signaling pathway (AID 743075; calls by dose curve;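 note: HEK293 GripTite cells with ER-alpha and UAS-driven beta-lactamase reporter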; note: potency is the fitted concentration of half-maximal effect)
# [17] = biological target: Estrogen receptor (Homo sapiens) (UniProt P03372); assay: qHTS assay to identify small molecule agonists of the estrogen receptor alpha (ER-alpha) signaling pathway using the BG1 cell line (AID 743079); note: nearly all actives have a fitted effect of over 20% in size; note: potency is the fitted concentration of half-maximal effect
# [18] = qHTS assay to identify small molecule antagonists of the estrogen receptor alpha (ER-alpha) signaling pathway using the BG1 cell line (AID 743080; calls by dose curve;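 note: BG1 cells stimulated with 17beta-estradiol alongside compound; nearly all actives have a fitted effect of over 25% in size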; note: potency is the fitted concentration of half-maximal effect)
# Summary of the method: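 After 5 days in phenol-red-free 10% charcoal-stripped FBS medium, BG1-Luc-4E2 cells were seeded, left 24 h at 37 C, co-treated with compounds and 17beta-estradiol for 21.5 h, then assayed for viability and luciferase.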
# [19] = biological target: Peroxisome proliferator-activated receptor gamma (Homo sapiens) (UniProt P37231); assay: qHTS assay to identify small molecule agonists of the peroxisome proliferator-activated receptor gamma (PPARg) signaling pathway (AID 743094; active = well fitted activation curve with a large enough effect in the signal ratio in the repeat runs, not every such curve was filed as active; inconclusive = weak or mixed curves, or effect the other way; inactive = no such curve, though single readings can be large or run the other way; the % refers to the signal ratio)
# Summary of the method: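 Fluorescence-based beta-lactamase readout in HEK293H PPARg UAS-bla cells after 17 h compound exposure (37C) and 1 h B/G FRET substrate incubation at room temperature.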
# [20] = biological target: Peroxisome proliferator-activated receptor gamma (Homo sapiens) (UniProt P37231); assay: qHTS assay to identify small molecule antagonists of the peroxisome proliferator-activated receptor gamma (PPARg) signaling pathway (AID 743191; calls by dose curve; note: series mostly up to about 63 µM; nearly all actives have a fitted effect of over 30% in size)
# Summary of the method: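 GeneBLAzer PPARg UAS-bla HEK293H cells, 5 h post-plating, exposed to compounds 17 h at 37C. LiveBLAzer B/G FRET substrate added for 1 h at room temperature; beta-lactamase reporter read by fluorescence intensity.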
# Estrogen receptor (Homo sapiens), sequence (P03372 whole entry, looked up): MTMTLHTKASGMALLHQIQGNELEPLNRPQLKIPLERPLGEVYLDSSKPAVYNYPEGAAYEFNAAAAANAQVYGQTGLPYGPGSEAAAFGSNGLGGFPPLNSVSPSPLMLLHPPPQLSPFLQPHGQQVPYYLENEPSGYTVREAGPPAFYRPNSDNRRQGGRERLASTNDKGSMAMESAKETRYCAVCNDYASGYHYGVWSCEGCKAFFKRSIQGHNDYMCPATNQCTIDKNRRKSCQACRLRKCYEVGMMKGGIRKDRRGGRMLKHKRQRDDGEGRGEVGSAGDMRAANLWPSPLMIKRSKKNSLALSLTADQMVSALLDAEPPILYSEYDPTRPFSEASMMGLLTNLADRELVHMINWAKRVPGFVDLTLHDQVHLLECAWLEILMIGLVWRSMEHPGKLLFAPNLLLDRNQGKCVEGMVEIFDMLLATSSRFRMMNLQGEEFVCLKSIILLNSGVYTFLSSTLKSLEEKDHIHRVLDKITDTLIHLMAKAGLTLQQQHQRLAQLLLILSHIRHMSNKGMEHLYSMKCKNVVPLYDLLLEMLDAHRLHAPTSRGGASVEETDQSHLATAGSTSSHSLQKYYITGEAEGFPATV
# Aromatase (Homo sapiens), sequence (P11511 whole entry, looked up): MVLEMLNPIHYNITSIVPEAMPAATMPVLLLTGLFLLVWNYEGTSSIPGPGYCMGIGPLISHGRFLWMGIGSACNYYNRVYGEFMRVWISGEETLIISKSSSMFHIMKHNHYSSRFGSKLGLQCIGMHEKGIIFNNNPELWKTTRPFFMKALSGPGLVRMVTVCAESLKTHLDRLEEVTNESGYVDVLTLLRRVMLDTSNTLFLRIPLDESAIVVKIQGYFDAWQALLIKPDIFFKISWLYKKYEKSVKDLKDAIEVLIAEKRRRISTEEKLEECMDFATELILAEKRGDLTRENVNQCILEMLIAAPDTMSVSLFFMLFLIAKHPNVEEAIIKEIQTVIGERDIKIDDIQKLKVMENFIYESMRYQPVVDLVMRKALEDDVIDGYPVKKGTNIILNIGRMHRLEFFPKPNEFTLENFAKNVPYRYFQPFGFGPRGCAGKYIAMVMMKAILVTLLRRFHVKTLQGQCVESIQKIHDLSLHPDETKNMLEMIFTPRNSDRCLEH
# Aryl hydrocarbon receptor (Homo sapiens), sequence (P35869 whole entry, looked up): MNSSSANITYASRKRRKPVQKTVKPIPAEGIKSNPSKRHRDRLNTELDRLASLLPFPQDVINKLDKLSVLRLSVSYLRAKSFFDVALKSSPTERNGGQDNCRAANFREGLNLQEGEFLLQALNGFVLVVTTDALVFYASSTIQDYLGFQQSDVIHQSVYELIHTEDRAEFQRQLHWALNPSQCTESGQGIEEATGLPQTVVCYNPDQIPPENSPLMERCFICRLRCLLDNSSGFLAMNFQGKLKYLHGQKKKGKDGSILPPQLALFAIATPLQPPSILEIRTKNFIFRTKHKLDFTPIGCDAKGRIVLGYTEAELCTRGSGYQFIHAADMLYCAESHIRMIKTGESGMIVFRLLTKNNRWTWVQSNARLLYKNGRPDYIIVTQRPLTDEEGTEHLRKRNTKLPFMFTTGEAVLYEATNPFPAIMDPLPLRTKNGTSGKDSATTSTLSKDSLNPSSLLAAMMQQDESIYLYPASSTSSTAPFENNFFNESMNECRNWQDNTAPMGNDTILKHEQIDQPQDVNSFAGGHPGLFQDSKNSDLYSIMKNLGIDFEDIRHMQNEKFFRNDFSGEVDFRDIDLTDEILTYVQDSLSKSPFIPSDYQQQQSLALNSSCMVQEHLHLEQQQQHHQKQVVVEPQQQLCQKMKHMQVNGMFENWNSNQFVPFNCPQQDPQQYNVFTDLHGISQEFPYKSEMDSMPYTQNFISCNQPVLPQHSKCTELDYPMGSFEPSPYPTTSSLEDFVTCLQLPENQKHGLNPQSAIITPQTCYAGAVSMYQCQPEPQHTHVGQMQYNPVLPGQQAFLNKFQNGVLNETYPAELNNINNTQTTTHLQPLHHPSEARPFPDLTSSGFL
# Peroxisome proliferator-activated receptor gamma (Homo sapiens), sequence (P37231 whole entry, looked up): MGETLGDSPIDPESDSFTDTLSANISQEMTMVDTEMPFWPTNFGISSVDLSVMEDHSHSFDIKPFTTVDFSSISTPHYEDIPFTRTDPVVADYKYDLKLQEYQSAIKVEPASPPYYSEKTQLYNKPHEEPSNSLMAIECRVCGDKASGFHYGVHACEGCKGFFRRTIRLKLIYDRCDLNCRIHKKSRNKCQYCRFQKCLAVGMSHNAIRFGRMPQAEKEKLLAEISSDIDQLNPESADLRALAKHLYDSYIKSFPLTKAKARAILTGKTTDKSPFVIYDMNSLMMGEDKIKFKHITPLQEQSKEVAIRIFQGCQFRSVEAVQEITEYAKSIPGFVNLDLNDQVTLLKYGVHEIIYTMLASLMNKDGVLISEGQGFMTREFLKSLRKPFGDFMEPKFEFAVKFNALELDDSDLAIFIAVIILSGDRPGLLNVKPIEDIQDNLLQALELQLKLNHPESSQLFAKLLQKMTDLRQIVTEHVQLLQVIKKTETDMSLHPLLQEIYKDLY
SMILES,Potency [1],Potency [2],Potency [3],outcome [4],outcome [5],Potency [6],Potency [7],Potency [8],Potency [9],Potency [10],Potency [11],outcome [12],outcome [13],outcome [14],Potency [15],Potency [16],Potency [17],Potency [18],outcome [19],outcome [20]
C=CC(=O)OCCCCCC,inactive,inactive,inactive,inactive,inactive,inactive,inactive,inactive,inactive,inactive,inactive,inactive,inactive,inactive,,,,,,
CC1=CC(C)C(C=O)C(C)C1 (centres undefined),inactive,inactive,inactive,,inactive,inactive,inactive,inactive,inactive,inactive,inactive,,inactive,inactive,inactive,inactive,inactive,inactive,inactive,inactive
O=C(O)/C=C/c1ccc(/C=C/C(=O)O)cc1,inactive,inactive,inactive,inactive,inactive,inactive,inactive,inactive,inactive,,inactive,inactive,inactive,inactive,,,,,inactive,
CCc1cc(S(=O)(=O)O)c2cc(C(C)C)cccc1-2,inactive,inactive,inactive,,inactive,inactive,inactive,inactive,inactive,inactive,,inactive,inactive,inactive,inactive,inactive,inactive,inactive,inactive,
C=CCSCC1Nc2cc(Cl)c(S(N)(=O)=O)cc2S(=O)(=O)N1 (centres undefined),inactive,inactive,inactive,inactive,inactive,inactive,inactive,inactive,inactive,inactive,inactive,,inactive,inactive,,,,,inactive,inactive
C=CCOc1nc(OCC=C)nc(OCC=C)n1,inactive,inactive,inactive,inactive,inactive,inactive,inactive,54.5 µM (active),inactive,,,inactive,inactive,inactive,,,,,inactive,inactive
O=C(O)c1ccccc1-c1ccc(C(F)(F)F)cc1,inactive,inactive,inactive,inactive,inactive,inactive,inactive,inactive,inactive,inactive,inactive,inactive,inactive,inactive,,inactive,inactive,inactive,,
CCOC(=O)Cn1c(=O)sc2cccc(Cl)c21,inactive,inactive,inactive,inactive,inactive,inactive,inactive,30.6 µM (active),inactive,inactive,,inactive,inactive,inactive,,inactive,inactive,inactive,inactive,inactive
CCCC(=O)O[C@]1(C(=O)CCl)[C@@H](C)C[C@H]2[C@@H]3CCC4=CC(=O)C=C[C@]4(C)[C@@]3(F)C(=O)C[C@@]21C,inactive,11.9 µM (active),inactive,inactive,,inactive,inactive,,inactive,inactive,,,,inactive,,inactive,inactive,,inactive,
C1=C\CC/C=C\CC/C=C\CC/1,inactive,inactive,inactive,inactive,inactive,inactive,inactive,inactive,inactive,inactive,inactive,inactive,inactive,inactive,,,,,inactive,inactive
Cc1onc(-c2ccccc2)c1-c1ccc(S(N)(=O)=O)cc1,inactive,inactive,inactive,inactive,inactive,inactive,inactive,inactive,inactive,inactive,inactive,inactive,,inactive,,,,,inactive,inactive
CCCCCN(CCCCC)C(=O)C(CCC(=O)O)NC(=O)c1ccc(Cl)c(Cl)c1 (centres undefined),inactive,inactive,inactive,inactive,inactive,inactive,inactive,inactive,,inactive,,,inactive,,,inactive,,inactive,inactive,
CC(C=O)Cc1ccc(C(C)C)cc1 (centres undefined),inactive,inactive,inactive,inactive,inactive,inactive,inactive,inactive,inactive,inactive,inactive,inactive,inactive,inactive,,,,,inactive,
O=C(O)c1ccccc1S,inactive,inactive,inactive,,,inactive,inactive,inactive,inactive,,,inactive,inactive,inactive,inactive,inactive,inactive,inactive,inactive,inactive
CCCc1ccccc1O,inactive,inactive,inactive,inactive,inactive,inactive,inactive,inactive,inactive,inactive,,inactive,inactive,,,,,,inactive,
NC(=O)CCCCC1CCSS1 (centres undefined),inactive,inactive,inactive,inactive,inactive,inactive,,inactive,inactive,inactive,,inactive,inactive,inactive,,0.239 µM [inconclusive] (active),0.0266 µM (active),inactive,inactive,

SMILES,Potency [1],Potency [2],Potency [3],outcome [4],outcome [5],Potency [6],Potency [7],Potency [8],Potency [9],Potency [10],Potency [11],outcome [12],outcome [13],outcome [14],Potency [15],Potency [16],Potency [17],Potency [18],outcome [19],outcome [20]
CSc1ccc(C=O)cc1,inactive,inactive,inactive,inactive,inactive,inactive,inactive,inactive,,inactive,inactive,inactive,inactive,inactive,,,,,inactive,inactive
CC(CCO)CCCC(C)(C)O (centres undefined),inactive,inactive,27.3 µM (active),inactive,inactive,inactive,inactive,inactive,,inactive,,inactive,inactive,inactive,,,,,inactive,inactive
C[C@H]1O[C@@H](n2cc(F)c(=O)[nH]c2=O)[C@H](O)[C@@H]1O,inactive,inactive,inactive,inactive,inactive,inactive,inactive,inactive,inactive,inactive,,inactive,inactive,inactive,,,,,inactive,
O=S(=O)(O)c1ccccc1O,inactive,inactive,inactive,,inactive,inactive,inactive,inactive,inactive,inactive,,inactive,inactive,inactive,inactive,inactive,inactive,inactive,inactive,inactive
O=S(=O)(c1cccc2cnccc12)N1CCCNCC1,inactive,inactive,inactive,inactive,inactive,13.3 µM (active),inactive,,inactive,inactive,,inactive,inactive,inactive,inactive,inactive,,6.68 µM (active),,
CCCOCC(C)OCC(C)O (centres undefined),inactive,inactive,inactive,inactive,inactive,inactive,inactive,inactive,inactive,inactive,,inactive,inactive,inactive,,,,,,
COc1cc(O)cc(O)c1,inactive,inactive,inactive,inactive,inactive,inactive,inactive,,inactive,inactive,,inactive,inactive,,,,,inactive,inactive,
Cc1cc(C)c(NC(=O)CN(CC(=O)O)CC(=O)O)c(C)c1Br,inactive,inactive,inactive,inactive,inactive,inactive,inactive,inactive,inactive,inactive,inactive,inactive,inactive,inactive,,,,,inactive,inactive
CC(C)c1ccc2oc3nc(N)c(C(=O)O)cc3c(=O)c2c1,inactive,,inactive,inactive,inactive,inactive,inactive,0.841 µM (active),,inactive,23.7 µM (active),inactive,inactive,inactive,,,,,inactive,
CC(C)c1cccc(C(C)C)c1N,,inactive,inactive,inactive,inactive,inactive,inactive,inactive,inactive,inactive,inactive,inactive,inactive,inactive,inactive,inactive,inactive,inactive,inactive,inactive
COC(C(=O)O)c1ccccc1 (centres undefined),inactive,inactive,inactive,,inactive,inactive,inactive,inactive,inactive,inactive,inactive,inactive,inactive,inactive,,,,,inactive,inactive
CCCCC=O,inactive,inactive,inactive,inactive,inactive,,,,inactive,inactive,inactive,inactive,inactive,inactive,,,,,,
Cn1cnc2c(=O)[nH]c(N)nc21,inactive,inactive,inactive,,inactive,inactive,inactive,inactive,,inactive,inactive,inactive,inactive,inactive,,,,,inactive,
N#CCN(CC#N)CCN(CC#N)CC#N,inactive,inactive,inactive,inactive,inactive,,,,,,inactive,inactive,inactive,inactive,,,,,,
CC(C)CCCC(C)CCCC(C)CCCCC(C)CCCC(C)CCCC(C)C (centres undefined),inactive,inactive,inactive,inactive,inactive,inactive,inactive,,inactive,inactive,inactive,inactive,inactive,inactive,,,,,,
